Experimental data reported in PubChem BioAssay.
Values joined by “and” are separate entries in the source; they are usually repeats but may differ in a detail not shown here. Identical values can stand only once. The list shows a part of the results. Active and inactive are the calls of the source.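 Rule for the calls, unless noted: active = mean inhibition across three repeat runs above about 25% carried over from the earlier screen (limit read from the data); inactive = the rest.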

How the values were obtained:
[1] = system: TLR4-MyD88 interaction (human), BLA complementation; assay: TLR4-MyD88 association inhibitors, retest, confirmation, cell-based, HeLa CL3-4, BLA complementation, FRET ratio (AID 941); conditions: CCF4 FRET ratio, at 8.4 µM, stronger effect = higher value;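 note: plate controls were DMSO only for no effect and clavulanic acid blocking BLA at full dose for full effect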
[2] = inhibitors of full-length beta-lactamase reporter, confirmation, artefact control for TLR4-MyD88 binding inhibitor project, cell-based, HeLa, full-length BLA, CCF4 FRET ratio (AID 1237;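 active = mean inhibition over three repeats above about 26% taken from the earlier screen, limit read from the data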;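 note: HeLa cells stably expressing beta-lactamase reporter as counterscreen for TLR4-MyD88 inhibitors; 0% = DMSO and 100% = clavulanic acid full inhibition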); conditions: at 8.4 µM, stronger effect = higher value
[3] = biological target: Insulin-degrading enzyme (Homo sapiens) (UniProt P14735); assay: human IDE inhibitors in live cells, confirmation, fluorescence polarization, HEK cells, FAbetaB substrate (AID 435028;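 active = mean inhibition across triplicate wells above the cutoff set by the earlier primary insulin-degrading enzyme screen, cut at about 16% in these data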;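 note: 0% = DMSO wells and 100% = 60 µM reference IDE inhibitor Ii1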); conditions: FAbetaB cleavage, at 5.59 µM, stronger effect = higher value
Chain of Insulin-degrading enzyme (Homo sapiens) (P14735 whole entry, looked up): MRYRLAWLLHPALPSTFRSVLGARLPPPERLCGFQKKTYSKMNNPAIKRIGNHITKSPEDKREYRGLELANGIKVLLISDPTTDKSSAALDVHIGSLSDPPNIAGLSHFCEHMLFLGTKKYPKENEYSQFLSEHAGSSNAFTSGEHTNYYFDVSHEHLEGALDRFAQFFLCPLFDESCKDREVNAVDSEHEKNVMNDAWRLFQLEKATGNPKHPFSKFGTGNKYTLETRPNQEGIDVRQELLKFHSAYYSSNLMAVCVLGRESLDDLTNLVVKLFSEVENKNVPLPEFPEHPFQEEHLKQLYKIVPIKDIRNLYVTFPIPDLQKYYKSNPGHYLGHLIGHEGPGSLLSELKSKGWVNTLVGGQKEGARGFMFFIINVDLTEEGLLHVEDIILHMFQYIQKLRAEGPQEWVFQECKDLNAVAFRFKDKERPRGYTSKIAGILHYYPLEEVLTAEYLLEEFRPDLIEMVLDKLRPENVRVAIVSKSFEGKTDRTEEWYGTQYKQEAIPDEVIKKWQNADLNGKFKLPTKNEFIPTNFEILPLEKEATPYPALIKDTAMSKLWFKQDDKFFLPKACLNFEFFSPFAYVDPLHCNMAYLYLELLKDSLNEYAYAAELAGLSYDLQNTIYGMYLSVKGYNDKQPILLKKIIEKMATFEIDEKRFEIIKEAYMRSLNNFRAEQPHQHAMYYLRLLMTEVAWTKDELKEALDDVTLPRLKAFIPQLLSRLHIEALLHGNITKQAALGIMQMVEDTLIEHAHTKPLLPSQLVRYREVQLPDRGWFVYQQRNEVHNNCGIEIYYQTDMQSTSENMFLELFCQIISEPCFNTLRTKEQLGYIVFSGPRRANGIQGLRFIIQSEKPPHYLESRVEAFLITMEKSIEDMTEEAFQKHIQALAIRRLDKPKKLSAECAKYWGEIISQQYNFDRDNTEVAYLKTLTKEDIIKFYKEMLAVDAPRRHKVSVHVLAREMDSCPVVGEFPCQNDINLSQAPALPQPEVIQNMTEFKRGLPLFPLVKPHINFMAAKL

[4] = cytotoxicity in HEK cells, cytotoxicity control for IDE inhibitor project, cell-based, luminescence (AID 449730; in the data active = inhibition above about 22%;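 note: 0% = vehicle wells and 100% = reference cytotoxic drug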); conditions: HEK293 cytotoxicity, ATP luminescence; at 5.59 µM; stronger effect = higher value
[5] = STAT1 signaling activators, confirmation, cell-based, HTS, luciferase reporter (AID 1262;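 active = activation above a set limit carried over from the earlier primary STAT1 screen, cut at about 140% in these data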;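 note: simple ratio to median IFN-gamma plus DMSO wells so 0% means no light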); conditions: NIH 3T3 STAT1-luciferase reporter, IFN-gamma potentiation, luminescence; at 5.7 µM; stronger effect = higher value; 100% = IFN-gamma EC80 alone, no compound
[6] = NF-kB reporter activators, TNF-alpha stimulated, counter-screen for STAT1 activator project, cell-based, HEK293T, luciferase luminescence (AID 1306;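 active = activation above the mean of solvent-only control wells plus 3 SD, set per campaign, cut at about 130% in these data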;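 note: TNF-alpha given at a submaximal dose yielding about 80% of full reporter signal; values are well signal over median control so 100% means no change and 0% no light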); conditions: at 5.7 µM, stronger effect = higher value, 100% = TNF-alpha with vehicle only
[7] = biological target: Signal transducer and activator of transcription 3 (Homo sapiens) (UniProt P40763); assay: STAT3 reporter activation by STAT1 hits, confirmation, counter-screen for STAT1 activator project, U3A cells, luciferase, luminescence (AID 1316;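 active = activation above the solvent-only control well mean plus 3 SD, set per plate batch, cut at about 110% in these data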;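 note: 0% = no luminescence and 100% = median IL-6 plus DMSO wells; higher means more STAT3 reporter activation so hits are non-selective activators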); conditions: IL-6, luminescence, at 5.7 µM, stronger effect = higher value, 100 = IL-6 alone, no compound effect, cells lack STAT1
[8] = STAT3 reporter inhibitors, retest of hits, confirmation, U3A cells, luciferase, luminescence (AID 1265;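 active = inhibition above the hit cutoff computed for the primary STAT3 screen, cut at about 44% in these data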;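 note: 0% = IL-6 plus DMSO and 100% = IL-6 plus nifuroxazide control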); conditions: IL-6 STAT3 luciferase reporter, at 5.7 µM, stronger effect = higher value, cell line lacks STAT1
[9] = NF-kB reporter inhibitors in human cells, confirmation, counter-screen for STAT3 inhibitor project, cell-based, HEK293T, luciferase, TNF-alpha stimulus (AID 1308;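 active = inhibition above the mean of solvent-only control wells plus 3 SD, cutoff set per campaign, cut at about 13% in these data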;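 note: 0% = TNF-alpha with DMSO and 100% = TNF-alpha with MG high control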); conditions: TNF-alpha induced, at 5.7 µM, stronger effect = higher value
[10] = STAT1 reporter inhibitors, IFN-gamma induced, confirmation, counter-screen for STAT3 inhibitor project, cell-based, NIH 3T3, luciferase luminescence (AID 1317;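 active = inhibition above the mean plus 3 SD of solvent-only control wells, limit set per screening run, cut at about 16% in these data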;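 note: 0% = DMSO with IFN-gamma and 100% = nifuroxazide control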); conditions: NIH 3T3 STAT1-luciferase reporter, at 5.7 µM, stronger effect = higher value
[11] = KLF5 expression inhibitors, confirmation, DLD-1 cells, luminescence (AID 1834;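 active = inhibition above a set limit taken from the earlier primary screen, cut at about 63% in these data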;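 note: 0% = DMSO wells and 100% = LY294002 at 200 µM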); conditions: DLD-1 KLF5 promoter firefly luciferase reporter, at 4 µM, stronger effect = higher value
[12] = cytotoxicity in rat IEC-6 cells, cytotoxicity control for KLF5 inhibitor project, cell-based, luminescence, triplicate (AID 1905; in the data active = inhibition above about 23%;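 note: cells exposed to compounds for 48 hours before viability read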); conditions: IEC-6 rat intestinal cells, viability luminescence; at 4 µM; stronger effect = higher value
[13] = biological target: Nuclear receptor coactivator 3 (Homo sapiens) (UniProt Q9Y6Q9); assay: SRC3 coactivator transcriptional activity inhibitors, confirmation, cell-based, luminescence, quadruplicate (AID 588792;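 active = mean inhibition over 43.08%, the solvent-only control mean plus 3 SD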;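 note: 0% = DMSO treated cells and 100% = gossypol at 36 µM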); conditions: HEK293 GAL4-SRC3 luciferase reporter, at 3.6 µM, stronger effect = higher value
[14] = system: transactivating tegument protein VP16 (Human herpesvirus 1), Gal4-VP16 luciferase reporter; assay: VP16 transactivation inhibitors, counter-screen for SRC3 inhibitor project, cell-based, luminescence, high throughput (AID 588794; in the data active = inhibition above about 30%); conditions: mammalian cells, VP16-driven luciferase reporter luminescence; at 3.6 µM; stronger effect = higher value
[15] = biological target: Nuclear receptor coactivator 1 (Homo sapiens) (UniProt Q15788); assay: SRC1 coactivator transcriptional activity inhibitors, confirmation, cell-based, luminescence, quadruplicate (AID 588820;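 active = mean inhibition above 46.68%, the untreated control wells mean plus 3 SD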;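 note: 0% = DMSO wells and 100% = gossypol 36 µM treated wells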); conditions: HEK293 GAL4-SRC1 luciferase reporter, at 3.6 µM, stronger effect = higher value
Chain of Nuclear receptor coactivator 1 (Homo sapiens) (Q15788 whole entry, looked up, the tested form may be a part): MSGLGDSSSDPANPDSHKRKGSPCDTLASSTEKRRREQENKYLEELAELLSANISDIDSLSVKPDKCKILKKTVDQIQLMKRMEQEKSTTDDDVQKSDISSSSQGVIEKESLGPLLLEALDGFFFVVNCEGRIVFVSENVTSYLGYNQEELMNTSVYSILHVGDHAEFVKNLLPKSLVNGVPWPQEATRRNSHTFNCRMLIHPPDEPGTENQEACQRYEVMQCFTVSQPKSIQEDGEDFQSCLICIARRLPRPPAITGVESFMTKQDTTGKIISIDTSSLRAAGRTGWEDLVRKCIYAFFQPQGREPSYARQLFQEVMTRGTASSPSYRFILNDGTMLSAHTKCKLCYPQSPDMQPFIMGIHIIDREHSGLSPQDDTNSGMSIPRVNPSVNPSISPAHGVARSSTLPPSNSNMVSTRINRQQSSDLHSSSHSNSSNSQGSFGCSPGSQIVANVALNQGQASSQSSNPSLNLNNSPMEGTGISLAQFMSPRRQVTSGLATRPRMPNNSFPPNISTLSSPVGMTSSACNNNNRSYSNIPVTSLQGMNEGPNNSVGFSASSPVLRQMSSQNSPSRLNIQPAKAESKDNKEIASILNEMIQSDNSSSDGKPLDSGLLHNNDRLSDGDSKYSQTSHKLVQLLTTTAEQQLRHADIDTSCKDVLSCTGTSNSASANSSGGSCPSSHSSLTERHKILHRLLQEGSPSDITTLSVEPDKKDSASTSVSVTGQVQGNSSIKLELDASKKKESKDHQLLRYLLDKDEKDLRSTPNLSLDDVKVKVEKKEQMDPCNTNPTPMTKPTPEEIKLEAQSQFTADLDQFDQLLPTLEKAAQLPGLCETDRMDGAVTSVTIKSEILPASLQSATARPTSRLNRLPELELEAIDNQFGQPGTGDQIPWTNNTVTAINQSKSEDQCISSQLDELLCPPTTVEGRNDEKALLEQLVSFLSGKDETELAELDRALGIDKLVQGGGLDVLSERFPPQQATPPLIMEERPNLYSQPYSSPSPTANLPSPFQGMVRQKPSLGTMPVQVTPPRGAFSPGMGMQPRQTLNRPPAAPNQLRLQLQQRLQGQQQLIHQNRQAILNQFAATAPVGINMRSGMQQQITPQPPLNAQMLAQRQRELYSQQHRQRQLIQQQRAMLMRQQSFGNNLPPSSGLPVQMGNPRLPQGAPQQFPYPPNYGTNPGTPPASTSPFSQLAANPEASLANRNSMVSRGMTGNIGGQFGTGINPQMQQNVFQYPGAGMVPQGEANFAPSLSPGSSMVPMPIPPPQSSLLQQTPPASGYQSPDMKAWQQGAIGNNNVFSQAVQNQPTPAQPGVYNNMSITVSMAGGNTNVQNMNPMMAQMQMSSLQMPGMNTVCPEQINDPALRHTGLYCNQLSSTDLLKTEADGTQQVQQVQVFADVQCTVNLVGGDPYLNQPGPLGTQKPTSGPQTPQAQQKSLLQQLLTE

[16] = VP16 transactivation inhibitors, counter-screen for SRC1 inhibitor project, cell-based, luminescence, high throughput (AID 588824; in the data active = inhibition above about 25%); conditions: cell-based VP16 transactivation luciferase luminescence; at 3.6 µM; stronger effect = higher value
[17] = biological target: Photoreceptor-specific nuclear receptor (Homo sapiens) (UniProt Q9Y5X4); assay: NR2E3 agonist confirmation in cells, cell-based, luminescence, CHO-S two-hybrid (AID 624378;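 active = average inhibition above a cutoff equal to the mean inhibition of all tested compounds plus one SD, cut at about 70% in these data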;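 note: 0% = DMSO in NR2E3 cells and 100% = DMSO in cells lacking NR2E3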); conditions: CHO-S mammalian two-hybrid NR2E3-NCOR, luciferase luminescence; at 3.98 µM; stronger effect = higher value
Chain of Photoreceptor-specific nuclear receptor (Homo sapiens) (Q9Y5X4 whole entry, looked up, the tested form may be a part): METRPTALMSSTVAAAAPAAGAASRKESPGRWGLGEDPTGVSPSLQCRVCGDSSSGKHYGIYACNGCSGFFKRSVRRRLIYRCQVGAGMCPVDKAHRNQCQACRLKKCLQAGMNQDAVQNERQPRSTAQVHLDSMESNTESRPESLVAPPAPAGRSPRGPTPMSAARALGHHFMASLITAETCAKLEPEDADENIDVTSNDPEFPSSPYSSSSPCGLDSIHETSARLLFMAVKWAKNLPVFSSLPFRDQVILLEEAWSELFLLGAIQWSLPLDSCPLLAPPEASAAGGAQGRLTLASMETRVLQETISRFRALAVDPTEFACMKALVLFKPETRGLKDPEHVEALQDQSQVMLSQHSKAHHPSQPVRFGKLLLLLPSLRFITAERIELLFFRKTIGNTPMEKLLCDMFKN

[18] = GAL4-VP16 reporter modulators, confirmation, counter-screen for NR2E3 agonist project, cell-based, luminescence, CHO-S, high throughput (AID 624379;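 active = mean inhibition above a cutoff equal to the average over all tested compounds plus one standard deviation, cut at about 70% in these data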;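 note: 0% = DMSO with VP16-transfected cells and 100% = DMSO with cells lacking VP16; higher means less reporter light so more repression of VP16 activity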); conditions: CHO-S GAL4-VP16 luciferase reporter, at 3.98 µM, stronger effect = higher value
[19] = StAR promoter reporter inhibitors, counter-screen for LRH-1 inverse agonist project, cell-based, luminescence, high throughput (AID 651611; in the data active = inhibition above about 28%); conditions: StAR promoter luciferase reporter counterscreen, at 3.6 µM, stronger effect = higher value
[20] = biological target: Nuclear receptor subfamily 5 group A member 2 (Homo sapiens) (UniProt O00482); assay: LRH-1 (NR5A2) inverse agonists, retest, confirmation, cell-based, luminescence (AID 651613; in the data active = inhibition above about 42%;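 note: HEK293T cells co-transfected with LRH-1 and StAR promoter luciferase reporter; 0% = vehicle wells and 100% = parental cells lacking receptor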); conditions: cell-based LRH-1 luciferase reporter, inverse agonism; at 3.6 µM; stronger effect = higher value
[21] = biological target: Steroidogenic factor 1 (Homo sapiens) (UniProt Q13285); assay: SF1 (NR5A1) inverse agonists, counter-screen for LRH-1 inverse agonist project, cell-based, luminescence, high throughput (AID 651614; in the data active = inhibition above about 44%;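 note: cells cotransfected with StAR promoter reporter and SF1 expression vector; 0% = vehicle on cells with receptor and 100% = vehicle on cells lacking receptor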); conditions: cell-based SF1 luciferase reporter, at 3.6 µM, stronger effect = higher value
[22] = VP16 transactivation reporter inhibitors, counter-screen for LRH-1 inverse agonist project, cell-based, luminescence, high throughput (AID 651615; in the data active = inhibition above about 33%); conditions: Gal4-VP16 luciferase reporter cells, at 3.6 µM, stronger effect = higher value
[23] = Gal4-VP16 luciferase reporter inhibitors, counter-screen for COUP-TFII antagonist project, cell-based, luminescence, HEK293 (AID 687007; in the data active = inhibition above about 13%); conditions: at 8.5 µM, stronger effect = higher value
[24] = biological target: COUP transcription factor 2 (Homo sapiens) (UniProt P24468); assay: NR2F2 transcriptional activity inhibitors, confirmation, cell-based, luciferase reporter, HEK293, triplicate (AID 687008;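 active = mean inhibition over three repeats above a set limit taken from the earlier primary screen, cut at about 38% in these data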;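 note: 100% = cells given the luciferase reporter alone without the COUP-TF2 vector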); conditions: HEK293 NGFI-A luciferase reporter, luminescence; at 8.5 µM; stronger effect = higher value
[25] = growth loss of phage-infected E. coli expressing H. pylori AddAB, confirmation, AddAB inhibitor project, absorbance, E. coli V3065, T4 phage, triplicate (AID 488942;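 active = mean inhibition above a set limit taken from the earlier primary screen, cut at about 13% in these data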;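 note: higher means less bacterial growth since AddAB block lets phage replicate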); conditions: OD, at 11.9 µM, stronger effect = higher value, T4 phage with gene 2 nonsense mutations
[26] = growth loss of RecBCD+ E. coli with mutant T4 phage, counter-screen for AddAB inhibitor project, absorbance, V66 E. coli (AID 488955;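 active = mean inhibition above the mean of solvent-only control wells plus 3 SD, cut at about 4% in these data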;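 note: optical density read after an 18 h incubation at 37 °C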); conditions: OD growth, at 11.9 µM, stronger effect = higher value
[27] = bacterial viability inhibition counter-screen, confirmation, counter-screen for AddAB inhibitor project, absorbance (AID 488956; in the data active = inhibition above about 25%); conditions: absorbance (AddAB counterscreen), at 11.9 µM, stronger effect = higher value
[28] = growth loss of phage-infected RecBCD+ E. coli, confirmation, RecBCD inhibitor project, absorbance, E. coli V66, T4 gene 2 phage (AID 651982;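 active = mean inhibition over triplicates exceeding the hit threshold derived in the original primary screen, cut at about 11% in these data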); conditions: E. coli V66 + T4 2- phage, growth OD; at 11.9 µM; stronger effect = higher value
[29] = E. coli viability inhibition, counter-screen for RecBCD inhibitor project, absorbance, high throughput (AID 651983; in the data active = inhibition above about 20%;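 note: E. coli strain V66 grown with compound alone and no phage infection; 0% = bacteria with DMSO vehicle only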); conditions: absorbance (OD) growth, at 11.9 µM, stronger effect = higher value
[30] = growth loss of phage-infected AddAB-carrying E. coli, confirmation, counter-screen for RecBCD inhibitor project, absorbance, E. coli V3065, T4 phage (AID 651984;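 active = mean inhibition above the solvent-only control wells' mean plus 3 SD, cut at about 22% in these data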;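 note: higher means less bacterial growth from phage killing when AddAB is blocked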); conditions: E. coli expressing H. pylori AddAB + T4 phage, OD growth; at 11.9 µM; stronger effect = higher value; gene 2 mutant T4, recBCD-deleted host
[31] = system: HIV-1 integrase (multimerization); assay: HIV-1 IN multimer formation enhancers, counter-screen for LEDGF/p75 integration inhibitor project, biochemical, TR-FRET (AID 1053131; in the data active = activation above about 8.9%); conditions: TR-FRET HIV-1 integrase multimerization, at 7.7 µM, stronger effect = higher value
[32] = TR-FRET optical interference artefacts, confirmation, artefact control for LEDGF/p75-dependent integration inhibitor project, biochemical, HIV-1 IN multimerization (AID 1053135;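 active = inhibition above the mean over all tested compounds plus 3 SD, which no compound reached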;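 note: 0% = integrase with antibodies and DMSO and 100% = antibodies without integrase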); conditions: TR-FRET optical interference counterscreen, at 7.7 µM, stronger effect = higher value
[33] = system: HIV-1 integrase / human LEDGF/p75 complex; assay: inhibitors of HIV-1 IN-LEDGF/p75 DNA integration, confirmation, biochemical, TR-FRET (AID 1053136; in the data active = inhibition above about 14%); conditions: TR-FRET LEDGF/p75-dependent HIV-1 integration, at 3.7 µM, stronger effect = higher value
[34] = biological target: Sphingosine 1-phosphate receptor 4 (Homo sapiens) (UniProt O95977); assay: S1P4 receptor antagonists, human, confirmation, cell-based (AID 1524; in the data active = inhibition above about 30%); conditions: S1P4-expressing cell line, antagonist mode, reporter read-out; at 4.98 µM; stronger effect = higher value
[35] = biological target: Sphingosine 1-phosphate receptor 1 (Homo sapiens) (UniProt P21453); assay: S1P1 receptor antagonists, human, counter-screen for S1P4 antagonist project, cell-based (AID 1564; in the data active = inhibition above about 40%;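 note: receptor stimulated with S1P near its EC80; 0% = agonist stimulated wells and 100% = vehicle only wells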); conditions: cell-based S1P1 antagonist counterscreen, at 4.98 µM, stronger effect = higher value
Chain of Sphingosine 1-phosphate receptor 1 (Homo sapiens) (P21453 whole entry, looked up): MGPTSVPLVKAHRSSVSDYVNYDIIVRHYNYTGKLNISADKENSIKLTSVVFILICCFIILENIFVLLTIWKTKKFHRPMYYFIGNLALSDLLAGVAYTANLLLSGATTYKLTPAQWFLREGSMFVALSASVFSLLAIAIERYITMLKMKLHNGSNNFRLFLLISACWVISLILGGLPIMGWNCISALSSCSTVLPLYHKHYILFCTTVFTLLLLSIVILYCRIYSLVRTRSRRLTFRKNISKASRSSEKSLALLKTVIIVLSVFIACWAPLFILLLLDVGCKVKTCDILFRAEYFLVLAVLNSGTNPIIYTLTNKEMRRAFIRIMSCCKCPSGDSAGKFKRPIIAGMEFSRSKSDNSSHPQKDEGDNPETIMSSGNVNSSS

[36] = biological target: Toll-like receptor 9 (Homo sapiens) (UniProt Q9NR96); assay: TLR9-MyD88 association inhibitors, retest, confirmation, cell-based, CHO, BLA complementation, fluorescence, triplicate (AID 540250;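 active = mean inhibition across three repeats above about 21% taken from the earlier screen, limit read from the data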;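 note: blue over green emission ratio reports constitutive TLR9 MyD88 association via BLA complementation; 0% = DMSO vehicle wells and 100% = clavulanate BLA inhibitor wells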); conditions: CCF4 FRET ratio, at 4.98 µM, stronger effect = higher value
Chain of Toll-like receptor 9 (Homo sapiens) (Q9NR96 whole entry, looked up): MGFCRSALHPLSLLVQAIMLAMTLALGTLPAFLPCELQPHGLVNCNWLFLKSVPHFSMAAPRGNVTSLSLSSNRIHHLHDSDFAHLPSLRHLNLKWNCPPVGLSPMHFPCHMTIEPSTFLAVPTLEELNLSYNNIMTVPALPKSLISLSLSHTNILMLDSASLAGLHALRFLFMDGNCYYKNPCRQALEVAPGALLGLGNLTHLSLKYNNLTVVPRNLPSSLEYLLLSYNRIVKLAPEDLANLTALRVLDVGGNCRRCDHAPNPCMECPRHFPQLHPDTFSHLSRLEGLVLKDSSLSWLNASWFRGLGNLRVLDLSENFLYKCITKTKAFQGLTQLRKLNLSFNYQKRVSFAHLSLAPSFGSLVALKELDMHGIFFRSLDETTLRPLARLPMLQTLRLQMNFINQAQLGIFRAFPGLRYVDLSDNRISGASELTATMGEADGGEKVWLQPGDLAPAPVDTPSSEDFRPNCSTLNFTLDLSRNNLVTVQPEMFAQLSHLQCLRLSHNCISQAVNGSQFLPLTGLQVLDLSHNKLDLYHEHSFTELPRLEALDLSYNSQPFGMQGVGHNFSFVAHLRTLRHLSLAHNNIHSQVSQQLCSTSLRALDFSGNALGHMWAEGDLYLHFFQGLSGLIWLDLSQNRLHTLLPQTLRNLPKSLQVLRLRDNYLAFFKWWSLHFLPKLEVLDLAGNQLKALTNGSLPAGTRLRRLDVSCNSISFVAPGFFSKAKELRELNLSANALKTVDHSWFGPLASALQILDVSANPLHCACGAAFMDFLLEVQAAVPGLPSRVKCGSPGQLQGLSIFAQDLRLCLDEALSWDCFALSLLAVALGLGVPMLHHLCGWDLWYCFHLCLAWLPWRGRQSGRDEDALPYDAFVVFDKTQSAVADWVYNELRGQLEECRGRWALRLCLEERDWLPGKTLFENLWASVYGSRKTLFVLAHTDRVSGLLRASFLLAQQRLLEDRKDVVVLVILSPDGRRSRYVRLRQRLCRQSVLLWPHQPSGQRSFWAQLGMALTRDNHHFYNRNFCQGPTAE

[37] = beta-lactamase reporter inhibitors in CHO cells, artefact control for TLR9-MyD88 binding inhibitor project, cell-based, fluorescence (AID 540251;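 active = mean inhibition above a 50% cutoff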;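 note: counterscreen of TLR9-MyD88 hits on CMV-driven BLA in CHO-K1 cells; 0% = DMSO alone and 100% = clavulanate blocking BLA; higher means less blue over green ratio so more BLA blockade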); conditions: CHO-BLA cells, CCF4 FRET ratio, at 4.98 µM, stronger effect = higher value
[38] = CHO cell viability loss – luminescence, single concentration, cytotoxicity control for TLR9-MyD88 binding inhibitor project (AID 588336; in the data active = inhibition above about 11%); conditions: TLR9-MyD88 CHO cells cytotoxicity, at 4.98 µM, stronger effect = higher value
[39] = biological target: Receptor-interacting serine/threonine-protein kinase 2 (Homo sapiens) (UniProt O43353); assay: NOD2-RIPK2 binding disruptors, retest, confirmation, fluorescence, CHO cells, BLA complementation, triplicate (AID 624370;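 active = mean inhibition across replicates above a set limit taken from the earlier primary screen, cut at about 21% in these data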;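 note: 0% = DMSO-only wells and the high end = clavulanate BLA-blocked wells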); conditions: CCF4 FRET, at 4.98 µM, stronger effect = higher value
Chain of Receptor-interacting serine/threonine-protein kinase 2 (Homo sapiens) (O43353 whole entry, looked up): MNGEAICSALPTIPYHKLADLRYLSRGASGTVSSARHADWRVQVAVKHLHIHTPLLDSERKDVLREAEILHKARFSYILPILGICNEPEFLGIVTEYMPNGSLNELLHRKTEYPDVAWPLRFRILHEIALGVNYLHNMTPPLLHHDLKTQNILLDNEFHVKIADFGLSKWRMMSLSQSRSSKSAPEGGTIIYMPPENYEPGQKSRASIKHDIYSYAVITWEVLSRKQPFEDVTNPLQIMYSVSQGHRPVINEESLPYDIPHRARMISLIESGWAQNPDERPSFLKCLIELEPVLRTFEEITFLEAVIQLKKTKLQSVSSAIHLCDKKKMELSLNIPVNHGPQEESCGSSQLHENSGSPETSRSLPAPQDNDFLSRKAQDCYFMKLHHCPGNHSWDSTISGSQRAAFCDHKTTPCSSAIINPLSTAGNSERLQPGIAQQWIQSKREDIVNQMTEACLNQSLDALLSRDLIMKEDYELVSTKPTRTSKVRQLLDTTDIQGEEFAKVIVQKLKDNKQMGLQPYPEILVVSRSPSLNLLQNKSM

[40] = beta-lactamase reporter inhibitors in CHO cells, confirmation, artefact control for NOD2-RIPK2 interaction inhibitor project, cell-based, CHO-K1 CMV-bla, CCF4 FRET, fluorescence (AID 624371;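 active = mean inhibition above the low-control mean inhibition plus three low-control SD, cut at about 11% in these data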;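 note: 0% = DMSO only wells and 100% = clavulanate high control wells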); conditions: CCF4 FRET ratio, counterscreen, at 4.98 µM, stronger effect = higher value

C[n+]1ccc(/C=C/c2c[nH]c3ccccc23)cc1
inactive: inhibition [4] 13.1%
active: inhibition [1] 26.1% | inhibition [2] 42.1% | inhibition [3] 42.6%

Cn1nnc2cc(C(=O)NCCC3=CCCCC3)ccc21
inactive: activation (% of control) [6] 117%
active: activation (% of control) [5] 171% | activation (% of control) [7] 119%

CCCCCCCCn1c2c(c(=N)c3c1CCC3)CCCC2
active: inhibition [2] 27.8% | inhibition [8] 86.6% | inhibition [9] 43.9% | inhibition [10] 28.9% | inhibition [11] 115% | inhibition [12] 23.5% | inhibition [13] 85.1% | inhibition [14] 87.4% | inhibition [15] 66.6% | inhibition [16] 87.6% | inhibition [17] 99.3% | inhibition [18] 91.4% | inhibition [19] 78.1% | inhibition [20] 110% | inhibition [21] 96.5% | inhibition [22] 96.8% | inhibition [23] 32.1% | inhibition [24] 87.4%
inactive: inhibition [1] 23.3%

COC(=O)Cc1cc(=O)n(-c2nc3ccccc3s2)[nH]1
inactive: inhibition [1] -4.76% | inhibition [2] 4.99%

CO/N=C(\C(=O)N[C@@H]1C(=O)N2C(C(=O)O)=C(COC(C)=O)CS[C@H]12)c1csc(N)n1 (stereo in doubt)
inactive: activation [31] 0.25% | inhibition [32] -1.28%
active: inhibition [25] 99.2% and 97% | inhibition [26] 99.5% and 97.6% | inhibition [27] 99.6% and 98.1% | inhibition [28] 100% and 96.2% and 102% | inhibition [29] 102% and 97.1% and 103% | inhibition [30] 102% and 96.3% | inhibition [33] 42.8%

O=C1c2cccc3c([N+](=O)[O-])ccc(c23)C(=O)N1CC1CCCO1 (configuration not stated)
active: inhibition [1] 82.5% | inhibition [2] 108% | inhibition [34] 112% | inhibition [35] 118% | inhibition [36] 45.8% | inhibition [37] 73.2% | inhibition [38] 56.5% | inhibition [39] 83% | inhibition [40] 70.6%

O=C1NC(=O)C2C1C(c1ccc([N+](=O)[O-])cc1)=NN2Cc1ccccc1 (configuration not stated)
active: inhibition [1] 25.8% | inhibition [2] 42.9% | inhibition [36] 25.8% | inhibition [39] 49.4% | inhibition [40] 51.9%
inactive: inhibition [37] 25.6% | inhibition [38] 4.55%

COc1ccc2nc(NC(=O)c3ccc(Br)s3)sc2c1
inactive: activation (% of control) [7] 99.8%
active: activation (% of control) [5] 185% | activation (% of control) [6] 134%

Cc1ccc2cc3cc(C(=O)N4CCCCCC4)oc3nc2c1
inactive: inhibition [8] 7.37% | activation (% of control) [6] 120% | inhibition [9] -42% | inhibition [10] -140%
active: activation (% of control) [5] 224% | activation (% of control) [7] 137%
